SENP6 inh: blocks the human protease SENP6; 330,000 compounds, 1.8% hits; Recombinant SENP6 catalytic domain, aminoluciferin luminescence; inhibition, % at 10 µM; Q9GZR1;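 active = inhibition above about 50% at the single tested dose, limit read from the data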;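 also: plate controls were DMSO wells with enzyme for no effect and DMSO wells lacking enzyme for full effect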
Target sequence (Q9GZR1 628-1112 limits assumed): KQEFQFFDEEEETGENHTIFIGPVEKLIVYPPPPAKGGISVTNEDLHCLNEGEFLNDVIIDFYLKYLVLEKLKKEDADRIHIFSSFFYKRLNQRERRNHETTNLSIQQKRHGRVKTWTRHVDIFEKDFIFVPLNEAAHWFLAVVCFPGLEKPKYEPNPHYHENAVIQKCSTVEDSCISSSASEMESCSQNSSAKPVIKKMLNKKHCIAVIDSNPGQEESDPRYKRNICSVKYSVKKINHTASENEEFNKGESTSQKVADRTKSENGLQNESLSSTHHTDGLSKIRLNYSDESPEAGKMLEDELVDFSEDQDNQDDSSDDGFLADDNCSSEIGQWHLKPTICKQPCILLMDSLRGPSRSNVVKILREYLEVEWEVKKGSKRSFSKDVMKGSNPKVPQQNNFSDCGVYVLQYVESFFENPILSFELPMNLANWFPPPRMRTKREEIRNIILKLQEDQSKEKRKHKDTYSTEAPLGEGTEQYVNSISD
Platelet DG rel: modulates dense granule release in human platelets; human platelet-rich plasma, SFLLRN dense granule ATP release, luminescence; inhibition, %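 (compounds screened at 7.5 µM in platelet-rich plasma)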; 300,000 compounds, 0.22% hits;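 active = mean replicate score, as percent of positive control, at or above 50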
SENP7 inh: inhibitors of human SENP7 protease | Q9BQF6 | recombinant SENP7, Z-RLRGG-aminoluciferin luminescence, 40 min | inhibition, % at 5 µM | 330,000 compounds, 1.5% hits;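 active = inhibition above about 50% at the single test dose, limit read from the data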;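 also: plate controls were DMSO with enzyme for no effect and no enzyme buffer wells for full effect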
SENP8 block-1: SENP8 (human) protease inhibition; Q96LD8; recombinant SENP8, Nedd8 substrate fluorescence; inhibition, % at 20 µM; 360,000 compounds, 0.64% hits; in the data active = inhibition mostly above about 40%, no sharp cut-off; inactive = mostly below about 27%
SENP8 block-2: SENP8 protease inhibition | Q96LD8 | purified SENP8, Z-RLRGG-aminoluciferin cleavage, luminescence | inhibition, % at 10 µM | 330,000 compounds, 1.2% hits | AID 2540; in the data active = inhibition above about 50%
HSP90 inh: blocks HSP90-mediated luciferase refolding in reticulocyte lysate. 290,000 compounds, 0.91% hits. inhibition, % at 5.6 µM. AID 1789. Rabbit reticulocyte lysate, luciferase refolding luminescence, 3 h;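 active = inhibition above the screen-wide mean plus 3 SD, computed separately per campaign, cut at about 16% in these data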;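 also: 0% = DMSO wells and 100% = 60 µM geldanamycin wells; inhibitors lower the luminescence because luciferase stays unfolded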
SENP8 conf: confirmation of human SENP8 protease inhibitors; 6,200 compounds, 40% hits; Recombinant SENP8, Z-RLRGG-aminoluciferin luminescence, 60 min; AID 488912; shares compounds with SENP7 inh; inhibition, % at 12.5 µM;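 active = mean inhibition across replicates above about 50%, limit read from the data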
SENP6 conf: human SENP6 inhibition, confirmed; shares compounds with SENP7 inh; recombinant SENP6, Z-RLRGG-aminoluciferin luminescence; inhibition, % at 12.5 µM; 6,200 compounds, 58% hits; AID 488915
SENP7 conf: human SENP7 inhibition, confirmed | shares compounds with SENP7 inh | recombinant SENP7, Z-RLRGG-aminoluciferin luminescence, 40 min | inhibition, % at 12.5 µM | 6,200 compounds, 69% hits | AID 488917
Casp3 select: inhibits human caspase-3 in SENP selectivity test; shares compounds with SENP7 inh; purified caspase-3, Z-DEVD-aminoluciferin luminescence, 60 min; inhibition, % at 12.5 µM; 6,200 compounds, 60% hits;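 active = mean inhibition above about 50%, limit read from the data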;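 also: plate controls were enzyme with DMSO for no effect and wells without caspase-3 for full effect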
Target sequence (P42574 28-227 limits assumed): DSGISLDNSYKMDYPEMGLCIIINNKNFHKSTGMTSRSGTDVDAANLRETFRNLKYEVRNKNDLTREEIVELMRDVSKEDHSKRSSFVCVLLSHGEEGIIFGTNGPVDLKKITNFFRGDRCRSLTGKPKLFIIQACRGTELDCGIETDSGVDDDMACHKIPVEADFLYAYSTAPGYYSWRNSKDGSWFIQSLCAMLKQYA
Luc interf: luminescence interference (SENP counter-screen). shares compounds with SENP7 inh. Pre-incubated SENP8/Z-RLRGG-aminoluciferin, luciferase luminescence interference. inhibition, % at 12.5 µM. AID 488919. 6,200 compounds, 39% hits;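 active = mean inhibition above about 50% when retested at one dose, limit read from the data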;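 also: plate controls were DMSO wells with completed reaction for no effect and substrate without enzyme for full effect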
Active calls of the source: *; x = no result shown. A selection: hits, their analogues and other compounds. The true share with any hit is near 2.8%.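 The calls were made as follows, unless noted: active = mean inhibition above about 50% in the one-dose retest (limit read from the data); inactive = the rest.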

SMILES	SENP6 inh	Platelet DG rel	SENP7 inh	SENP8 block-1	SENP8 block-2	HSP90 inh	SENP8 conf	SENP6 conf	SENP7 conf	Casp3 select	Luc interf
Cc1csc(-c2coc3cc(O)cc(C)c3c2=O)n1	95.0*	0.1	4.0	6.2	91.0*	-4.5	43.4	92.4*	98.5*	90.1*	26.9
COc1cccc(/C=N/Nc2snc(SC)c2C#N)c1O	99.4*	35.0	96.2*	-254.8	96.1*	-1.1	94.7*	98.0*	100.5*	93.5*	79.4*
Cc1ccc(C(=O)c2cc3ccccc3o2)cc1C	82.0*	-7.0	75.9*	27.4	69.1*	-8.3	5.0	72.5*	53.2*	29.4	25.7
CC(=O)Nc1cncc(-c2cccc(C(=O)N3CCOCC3)c2)n1	x	x	x	-13.1	x	x	x	x	x	x	x
CC1(C)CC(=O)C(CC(=O)c2ccccc2)=C(NN=C(N)N)C1	x	x	x	-7.5	x	x	x	x	x	x	x
CN(c1ccccc1)c1ccc(/C=N/N2CCOCC2)cc1	51.9*	-1.8	30.8	-21.0	34.2	-5.9	44.3	43.3	79.0*	49.3	30.8
COc1cc(N=Nc2ccc3ccccc3c2)ccc1O	96.6*	1.4	94.8*	6.3	93.6*	-7.1	94.5*	95.9*	101.0*	73.4*	94.2*
O=C(c1ccccc1)c1cc2ccc(O)cc2oc1=O	95.3*	94.6*	98.4*	-150.9	95.8*	-3.7	97.6*	98.8*	102.3*	97.9*	95.5*
Nc1ccc2oc(-c3cccs3)nc2c1	16.3	-2.8	16.9	-323.7	2.1	1.6	x	x	x	x	x
O=C(Nc1ccsc1C(=O)O)c1cccc(C(F)(F)F)c1	74.8*	-2.7	42.8	7.2	68.8*	-2.6	82.1*	82.2*	92.0*	80.0*	82.6*
O=C(Nc1ccsc1C(=O)O)c1ccc(Cl)cc1	93.6*	-5.1	88.1*	1.8	90.7*	6.9	94.9*	95.8*	101.3*	96.1*	94.9*
O=C(N/N=C/c1cc2c(cc1Cl)OCO2)c1cccc(Br)c1	50.8*	5.0	47.6	-139.2	5.4	0.7	14.9	21.6	32.7	31.2	7.7
O=C(/C=C/c1ccccc1[N+](=O)[O-])NCCN1C(=O)S/C(=C\c2ccc(F)cc2)C1=O	17.9	-0.1	80.8*	18.6	-11.0	-2.6	-9.5	-3.2	-6.0	5.1	3.2
COc1cc(C2C3=C(COC3=O)Oc3cc4c(cc32)OCO4)cc(OC)c1O (stereo not given)	x	x	x	6.9	x	x	x	x	x	x	x
COc1ccc(Cl)cc1Nc1nc(Cl)nc(NCCO)n1	x	x	x	8.5	x	x	x	x	x	x	x
CCS/C(N)=N/N=C/c1cc(C)ccc1O	70.6*	17.6	51.2*	25.7	47.3	3.2	62.4*	62.1*	87.2*	61.8*	29.0
Cn1cnc(S(=O)(=O)N2CCN(C(c3ccccc3)c3ccccc3)CC2)c1	-10.4	6.4	-9.2	18.4	-9.5	-4.0	x	x	x	x	x
Brc1ccccc1-c1nc2c3ccccc3ncn2n1	90.9*	x	10.8	-212.2	77.3*	x	-5.5	29.2	68.1*	39.2	55.8*
N/C(=N\OC(=O)c1cccc2ccccc12)c1ccccn1	79.6*	14.7	77.4*	-44.8	69.2*	14.8	80.6*	79.4*	93.9*	78.7*	84.3*
Cc1cc(NS(=O)(=O)c2ccc(NC(=O)Nc3ccccc3)cc2)no1	53.8*	12.7	33.0	19.6	22.7	-0.2	34.2	30.4	67.1*	68.8*	30.2
CC(=O)COc1ccc2cc(-c3ccccc3)c(=O)oc2c1	21.8	8.9	13.0	-414.4	15.6	6.8	x	x	x	x	x
CCCc1[nH]n(-c2nc3ccccc3s2)c(=O)c1C=NCCCOC	-3.6	0.8	8.1	19.8	-0.2	2.2	x	x	x	x	x
O=C(CSc1ccccn1)c1ccc(F)cc1	23.1	-6.4	4.0	1.1	5.9	3.8	x	x	x	x	x
CC(C)(C)c1ccc(/C=C2\Oc3cc(O)ccc3C2=O)cc1	7.3	0.0	-1.2	-190.4	-5.4	-4.3	x	x	x	x	x
c1ccc(-c2noc(-c3ccco3)n2)nc1	74.0*	13.3	72.9*	1.3	42.1	10.1	64.7*	67.5*	92.1*	91.8*	70.0*
SMILES	SENP6 inh	Platelet DG rel	SENP7 inh	SENP8 block-1	SENP8 block-2	HSP90 inh	SENP8 conf	SENP6 conf	SENP7 conf	Casp3 select	Luc interf
CCOc1ccc(-n2nc3ccc(N)cc3n2)cc1	86.3*	19.7	40.8	-428.7	79.4*	1.9	85.1*	44.8	1.0	2.2	66.0*
CC(C)c1ccc2nc(NC(=O)C3CC3)sc2c1	-1.7	-8.9	10.9	2.3	-21.1	-3.3	x	x	x	x	x
CCCSc1nc2c(cnn2-c2ccccc2)c(=O)n1N	31.5	-3.3	35.8	5.6	21.8	4.5	x	x	x	x	x
Cc1ccc(-c2nc3cc(N)ccc3o2)cc1	87.7*	14.2	89.6*	-259.8	75.2*	8.8	2.4	85.9*	96.8*	82.5*	57.9*
Cc1ccc(-c2nnc(-c3cccs3)o2)cc1	24.1	-3.2	81.3*	-339.2	68.2*	7.1	71.9*	87.4*	98.7*	85.5*	43.2
Oc1ccccc1-c1nnco1	x	x	x	-88.9	x	x	x	x	x	x	x
Cc1cccc(CN2CCN(C3CN(Cc4ccc(F)cc4)S(=O)(=O)C3)CC2)c1 (stereo not given)	x	x	x	16.6	x	x	x	x	x	x	x
CCOC(=O)c1cc(-c2ccc(C)o2)n[nH]1	-39.0	4.3	7.0	14.9	1.9	4.2	x	x	x	x	x
Cc1ccc2nc(NC(=O)COC(=O)c3ccccn3)sc2c1	-6.1	5.3	11.4	3.5	-6.4	6.2	x	x	x	x	x

Source: PubChem (several laboratories)
